From PubChem BioAssay (Tox21)
Calls of active or inactive are those of the source. Unless noted, calls follow the shape of the dose curve; as a rule, active = well fitted curve in the direction sought with a large enough effect in the repeat runs; inconclusive = weak or mixed curves; inactive = no such curve, though single readings can be large; an effect the other way counts as inactive or inconclusive.

Experiments:
[1] = qHTS assay for small molecule agonists of the p53 signaling pathway (AID 651631; calls by dose curve; also: nearly all actives have a fitted effect of over 15% in size)
Outline: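 Readout was fluorescence from the LiveBLAzer FRET substrate, applied for 2 h at room temperature after 16 h compound exposure at 37 °C. Cells were the p53RE-bla HCT-116 line, with beta-lactamase driven by p53 response elements.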

[2] = qHTS assay for small molecules that induce genotoxicity in human embryonic kidney cells expressing luciferase-tagged ATAD5 (AID 651632); also: nearly all actives have a fitted effect of over 15% in size; also: potency is read from the fitted curve at half-maximal effect
Outline: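 Luminescence read-out: after 16 hr compound exposure at 37C, ATAD5-luciferase HEK293T cells received Amplite, 30 min RT, then CCD imaging. A rise in signal marks genotoxic stress.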

[3] = qHTS assay for small molecules that induce genotoxicity in human embryonic kidney cells expressing luciferase-tagged ATAD5 - cell viability (AID 651634; calls by dose curve; also: nearly all actives have a fitted effect of over 25% in size)
Outline: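 HEK293T ATAD5-luc cells, 2,000/well; compound 15.5 hr, 37C/5% CO2; CellTiter-Fluor 30 min, 37C; fluorescence read.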

[4] = qHTS assay for small molecule disruptors of the mitochondrial membrane potential - cell viability (AID 720634; calls by dose curve;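 also: human HepG2 liver cancer cells; nearly all actives have a fitted effect of over 20% in size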)
Outline: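 Luminescence from CellTiter-Glo (ATP content) gave viability in HepG2 cells, read in the same wells as the MMP dye assay after 1 hr compound exposure at 37 C.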

[5] = qHTS assay for small molecule disruptors of the mitochondrial membrane potential (AID 720635)
Outline: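 Mitochondrial membrane potential tracked with Mito-MPS dye, red aggregates (ex 540/em 590 nm) against green monomers (ex 490/em 535 nm). Compound treatment 1 hr at 37C, dye 30 min in HepG2.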

[6] = qHTS assay to test for compound auto fluorescence at 590 nm (red) in HepG2 cells (AID 720674)
Outline: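 Red autofluorescence (Ex/Em 540/590 nm, Rose Bengal sodium equivalents) was measured in HepG2 cells, 2,000 per well in MEM plus 10% FBS, plated overnight at 37 C. Readings were taken 1 hr after adding 23 nL compound or DMSO, at 37 C and 5% CO2.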

[7] = qHTS assay to test for compound auto fluorescence at 535 nm (green) in HepG2 cells (AID 720675)
[8] = qHTS assay to test for compound auto fluorescence at 460 nm (blue) in HEK293 cells (AID 720678)
Outline: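 Measured: blue fluorescence (Ex 405/Em 460 nm) of compound-treated HEK293 cells, incubated overnight at 37C with 5% CO2 and scaled to triamterene equivalents.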

[9] = qHTS assay to test for compound auto fluorescence at 590 nm (red) in HEK293 cells (AID 720679)
Outline: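 Using HEK293 cells at 2,000 per well, the screen added 23 nL of each compound after cell attachment and incubated overnight (37C, 5% CO2). The plate reader then captured red-label fluorescence, Ex/Em 540/590nm.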

[10] = qHTS assay to test for compound auto fluorescence at 460 nm (blue) in HEK293 cell free culture (AID 720681)
Outline: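 Blue fluorescence (Ex 405/Em 460 nm, triamterene-equivalent) was read immediately after pin transfer of compound or DMSO into medium (DMEM, 10% FBS) without cells.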

[11] = qHTS assay to test for compound auto fluorescence at 535 nm (green) in HEK293 cell free culture (AID 720682)
Outline: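 Compounds were pin-transferred into cell-free DMEM with 10% FBS, and green fluorescence was read at excitation 485 nm and emission 535 nm. Intensities were expressed as fluorescein-equivalent values.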

[12] = qHTS assay to test for compound auto fluorescence at 590 nm (red) in HepG2 cell free culture (AID 720684)
Outline: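 Cell-free; medium MEM + 10% FBS; compound or DMSO added by pintool; read Ex 540/Em 590 nm; Rose Bengal sodium as red reference fluorophore.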

[13] = qHTS assay to test for compound auto fluorescence at 460 nm (blue) in HepG2 cell free culture (AID 720685)
Outline: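 Cell-free plates of MEM plus 10% FBS received 23 nL compound or DMSO vehicle; blue-channel (405/460 nm) intensity scored against triamterene as reference fluorophore.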

[14] = qHTS assay to test for compound auto fluorescence at 535 nm (green) in HepG2 cell free culture (AID 720686)
[15] = qHTS assay to test for compound auto fluorescence at 460 nm (blue) in HepG2 cells (AID 720687)
Outline: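 Blue-channel autofluorescence (Ex/Em 405/460 nm, triamterene-equivalent) was measured after 1 hr compound exposure at 37 C, 5% CO2. Cells were HepG2, plated overnight at 37 C in MEM plus 10% FBS.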

[16] = molecular target: Glucocorticoid receptor (Homo sapiens) (UniProt P04150); experiment: qHTS assay to identify small molecule agonists of the glucocorticoid receptor (GR) signaling pathway (AID 720691; active = well fitted activation curve with a large enough effect in the signal ratio in the repeat runs, not every such curve was filed as active; inconclusive = weak or mixed curves, or effect the other way; inactive = no such curve, though single readings can be large or run the other way; the % refers to the signal ratio; also: potency is read from the fitted curve at half-maximal effect); settings: GR-bla HeLa, beta-lactamase reporter ratio, 18 h; activation: at 62.4 µM (top of the series) unless noted
Outline: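 HeLa GR-bla reporter line; cells pre-incubated 4 h, compound in DMSO 18 h at 37 C; LiveBLAzer B/G FRET substrate 2 h RT; fluorescence intensity read-out.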

[17] = molecular target: Glucocorticoid receptor (Homo sapiens) (UniProt P04150); experiment: qHTS assay to identify small molecule antagonists of the glucocorticoid receptor (GR) signaling pathway (AID 720692; active = well fitted inhibition curve with a large enough effect in the signal ratio in the repeat runs, not every such curve was filed as active; inconclusive = weak or mixed curves, or effect the other way; inactive = no such curve, though single readings can be large or run the other way; the % refers to the signal ratio; also: potency is read from the fitted curve at half-maximal effect)
Outline: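 Read-out: beta-lactamase FRET substrate fluorescence, 2 h at room temperature, in HeLa cells stably carrying a GRE-driven bla reporter. Compounds were co-incubated with 5 nM dexamethasone agonist (final) for 18 h at 37 C.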

[18] = qHTS assay for small molecule agonists of the p53 signaling pathway - cell viability (AID 651633; calls by dose curve; also: nearly all actives have a fitted effect of over 30% in size)
Outline: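 Viability counter-read: CellTiter-Glo luminescence (30 min, room temperature) in the same p53RE-bla plates. These plates had been exposed to compounds for 16 h at 37 C.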

[19] = qHTS assay to test for compound auto fluorescence at 590 nm (red) in HEK293 cell free culture (AID 720683)
Outline: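 Red-channel autofluorescence of compounds in culture medium (DMEM, 10% FBS), no cells, measured at 540/590 nm. Rose Bengal sodium is the reference fluorophore for equivalence.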

[20] = qHTS assay to test for compound auto fluorescence at 535 nm (green) in HEK293 cells (AID 720680)
% is scaled to controls: 0 for no effect and ±100 for the full control effect.

Chain of Glucocorticoid receptor (Homo sapiens) (P04150 whole entry, looked up): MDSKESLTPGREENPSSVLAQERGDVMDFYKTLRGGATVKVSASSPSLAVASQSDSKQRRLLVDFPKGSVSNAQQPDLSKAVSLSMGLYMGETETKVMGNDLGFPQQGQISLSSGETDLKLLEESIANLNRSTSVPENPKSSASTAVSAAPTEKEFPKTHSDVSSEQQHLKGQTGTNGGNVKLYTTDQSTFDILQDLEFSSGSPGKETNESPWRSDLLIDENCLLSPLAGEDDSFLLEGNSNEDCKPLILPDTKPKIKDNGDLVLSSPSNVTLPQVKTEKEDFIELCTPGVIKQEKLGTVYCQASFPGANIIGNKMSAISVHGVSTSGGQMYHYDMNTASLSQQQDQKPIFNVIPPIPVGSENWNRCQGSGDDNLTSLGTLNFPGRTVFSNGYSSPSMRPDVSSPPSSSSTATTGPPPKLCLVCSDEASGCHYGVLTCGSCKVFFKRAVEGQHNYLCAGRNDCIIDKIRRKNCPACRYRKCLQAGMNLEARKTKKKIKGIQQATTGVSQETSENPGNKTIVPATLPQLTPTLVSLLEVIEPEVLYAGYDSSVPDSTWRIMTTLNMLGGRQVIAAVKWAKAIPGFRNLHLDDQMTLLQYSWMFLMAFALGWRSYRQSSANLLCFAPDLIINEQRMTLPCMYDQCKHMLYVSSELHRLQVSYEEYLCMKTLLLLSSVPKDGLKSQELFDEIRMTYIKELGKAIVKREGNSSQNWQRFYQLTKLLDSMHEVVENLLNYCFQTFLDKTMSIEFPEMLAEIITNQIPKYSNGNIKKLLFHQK

O=C1OC(CN2CCOCC2)CN1/N=C/c1ccc([N+](=O)[O-])o1 (stereo unspecified)
inactive: Potency [1] | Potency [2] | Potency [3] | Potency [4] | Potency [5] | fluorescence, relative to Rose Bengal [6] -0.0946% [at 18.6 µM] | fluorescence, % of fluorescein control [7] -0.0437% [at 18.6 µM] | fluorescence, % of triamterene [8] -0.0248% [at 18.6 µM] | fluorescence, % of fluorescent control [9] 0.088% [at 18.6 µM] | fluorescence, % of fluorescent control [10] -0.128% [at 18.6 µM] | activity change [11] -0.0395% [at 18.6 µM] | fluorescence, % of Rose Bengal [12] 0.113% [at 18.6 µM] | fluorescence, % of fluorescent control [13] -0.135% [at 18.6 µM] | fluorescence, % of fluorescein control [14] -0.14% [at 18.6 µM] | fluorescence, % of fluorescent control [15] -0.0405% [at 18.6 µM] | Potency [16] | Potency [17]

C[C@H](CCC(=O)O)[C@H]1CC[C@H]2[C@@H]3CC[C@@H]4C[C@H](O)CC[C@]4(C)[C@H]3C[C@H](O)[C@]12C
active: Potency [17] 49.1 µM
inactive: Potency [1] | Potency [2] | Potency [18] | Potency [4] | Potency [6] | Potency [7] | outcome [8] | Potency [9] | outcome [10] | outcome [11] | Potency [19] | Potency [12] | outcome [13] | Potency [14] | outcome [15] | Potency [16]

Cc1oc2c(NC(=O)c3c(Cl)cccc3Cl)cccc2c1C(C)(C)O
inactive: Potency [1] | Potency [2] | Potency [18] | Potency [6] | Potency [7] | outcome [8] | Potency [9] | outcome [20] | outcome [10] | outcome [11] | Potency [19] | Potency [12] | outcome [13] | Potency [14] | outcome [15]

C[C@H]1C[C@H]2[C@@H]3CCC4=CC(=O)C=C[C@]4(C)[C@@]3(Cl)[C@@H](O)C[C@]2(C)[C@@]1(O)C(=O)CO
inactive: Potency [1] | Potency [2] | Potency [18] | Potency [4] | Potency [5] | Potency [6] | Potency [7] | Potency [9] | outcome [20] | outcome [10] | outcome [11] | Potency [19] | Potency [12] | outcome [13] | Potency [14] | outcome [15]

CCCCc1ncc(/C=C(\Cc2cccs2)C(=O)O)n1Cc1ccc(C(=O)O)cc1
inactive: Potency [1] | Potency [2] | Potency [18] | Potency [6] | Potency [7] | outcome [8] | Potency [9] | outcome [20] | outcome [10] | outcome [11] | Potency [12] | outcome [13] | Potency [14] | Potency [16] | Potency [17]

CCCCC(=O)OCC(=O)[C@H]1[C@H](C)C[C@H]2[C@@H]3C[C@H](F)C4=CC(=O)C=C[C@]4(C)[C@@]3(F)[C@@H](O)C[C@@]21C
inactive: Potency [1] | Potency [2] | Potency [18] | Potency [4] | Potency [6] | Potency [7] | outcome [8] | Potency [9] | outcome [20] | outcome [10] | outcome [11] | Potency [12] | outcome [13] | Potency [14] | outcome [15]
active: Potency [16] 0.0076 µM [inconclusive]

Cn1c(=O)cc(Oc2ccc(F)cc2F)c2cnc(NCC(C)(C)O)nc21
inactive: Potency [1] | Potency [2] | Potency [18] | Potency [7] | outcome [8] | Potency [9] | outcome [20] | outcome [10] | outcome [11] | Potency [19] | Potency [12] | outcome [13] | Potency [14] | outcome [15] | Potency [16] | Potency [17]

COc1cc(C(=O)OCCCN2CCCN(CCCOC(=O)c3cc(OC)c(OC)c(OC)c3)CC2)cc(OC)c1OC
inactive: Potency [1] | Potency [3] | Potency [4] | Potency [6] | Potency [7] | outcome [8] | Potency [9] | outcome [20] | outcome [10] | outcome [11] | Potency [19] | Potency [12] | outcome [13] | Potency [14] | outcome [15] | Potency [16] | Potency [17]
active: Potency [2] 8.41 µM

C=CCOC(=O)CCC1CCCCC1
inactive: Potency [1] | Potency [2] | Potency [18] | Potency [4] | Potency [5] | Potency [7] | outcome [8] | Potency [9] | outcome [20] | outcome [10] | outcome [11] | Potency [19] | Potency [12] | outcome [13] | Potency [14] | outcome [15] | Potency [16] | Potency [17]

CC1=CC[C@H](C(C)C)C=C1
inactive: Potency [1] | Potency [2] | Potency [18] | Potency [6] | Potency [7] | outcome [8] | Potency [9] | outcome [20] | outcome [10] | outcome [11] | Potency [19] | Potency [12] | outcome [13] | Potency [14] | outcome [15]

O=C(c1ccc(F)cc1)C1CCN(CCn2c(=S)[nH]c3ccccc3c2=O)CC1
inactive: Potency [1] | Potency [2] | Potency [3] | Potency [4] | Potency [6] | Potency [7] | outcome [8] | Potency [9] | outcome [20] | outcome [10] | Potency [19] | Potency [12] | outcome [13] | Potency [14] | outcome [15] | Potency [16] | Potency [17]

CCOC(=O)Cc1cccc2ccccc12
inactive: Potency [1] | Potency [2] | Potency [18] | Potency [4] | Potency [6] | Potency [7] | outcome [8] | Potency [9] | outcome [10] | outcome [11] | Potency [19] | Potency [12] | outcome [13] | Potency [14] | Potency [16] | Potency [17]

O=C(O)C(S)C(S)C(=O)O (stereo unspecified)
inactive: Potency [2] | Potency [18] | Potency [3] | Potency [4] | Potency [5] | Potency [6] | Potency [7] | outcome [8] | Potency [9] | outcome [20] | outcome [10] | outcome [11] | Potency [12] | outcome [13]

O=C(Cl)c1cc(C(=O)Cl)cc(C(=O)Cl)c1
inactive: Potency [2] | Potency [18] | Potency [3] | Potency [4] | Potency [6] | Potency [7] | outcome [8] | Potency [9] | outcome [20] | outcome [10] | outcome [11] | Potency [19] | Potency [12] | outcome [13] | Potency [14] | outcome [15]
